{
  "source": "PubChem BioAssay (NCI)",
  "note": "This is part of a sample that, as a whole, favours compounds with a hit. Of some 83,000 tested, about 20% had one in any assay.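 48-hour exposure, single concentration, 96-well plates; percent growth endpoint where 0 means no net growth. Active: below 10.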 Values without a mark were called inactive. Activity calls are given as the source filed them.",
  "data": [
    {"tested_on": "MDA-MB-468 breast", "test": "NCI-60 one-dose screen, 48 h (100 = growth as untreated, 0 = no growth, -100 = all killed)", "settings": "10 µM unless noted", "values": [
      {"smiles": "CS(=O)(=O)c1nccc(-c2c(-c3cccc(OCc4ccc(Cl)c(C(F)(F)F)c4)c3)nc3sccn23)n1", "growth": "-66.1% (active)"},
      {"smiles": "CNC(=O)c1cc(Oc2ccc3nc(NC(=O)c4ccc(CN5CCCN(C)CC5)c(C(F)(F)F)c4)sc3c2)ccn1", "growth": "8.05% (active)"},
      {"smiles": "CC(=O)c1sc(-c2ccc(F)cc2)cc1O", "growth": "111%"},
      {"smiles": "CCCCCc1ccc(C)cc1OC(=O)CCl", "growth": "110%"},
      {"smiles": "CC(=O)OC(OC(C)=O)C1CCCO1", "note": "(centres undefined)", "growth": "99.5%"},
      {"smiles": "NNC(=O)c1ccc(C(=O)NN)cc1", "growth": "102%"},
      {"smiles": "COc1cc(C(C)c2ccc3c(ccn3C)c2)cc(OC)c1OC", "note": "(centres undefined)", "growth": "51.9%"},
      {"smiles": "COc1ccc(/C=C\\c2cc(OC)c(OC)c(OC)c2)cc1OC(=O)c1cccc(Cn2cc(CCOC(=O)[C@H](N)Cc3cn(C)c4ccccc34)nn2)c1", "growth": "13.9%"},
      {"smiles": "CCOC(=O)CNC(=O)C1(NC(=O)CNC(=O)OCc2ccccc2)CCCC1", "growth": "131%"},
      {"smiles": "Cc1cc2c(cc1C)Nc1sc(NC(=O)CN3CCN(C)CC3)nc1C(=O)N2", "growth": "105%"},
      {"smiles": "Cc1cc2c(-c3nc4ccccc4n3C)c(O)c(O)cc2c(O)c1-c1c(C)cc2c(-c3nc4ccccc4n3C)c(O)c(O)cc2c1O", "growth": "35.7%"},
      {"smiles": "Cn1cc(-c2ccc(F)c(C(F)(F)F)c2)nc1C1CCN(c2ncnc3[nH]ncc23)CC1", "growth": "64.6%"},
      {"smiles": "CC1(c2ccccc2O)NN=C(/N=C/c2cccc([N+](=O)[O-])c2)N1C(Cc1c[nH]c2ccccc12)C(=O)O", "note": "(centres undefined)", "growth": "103%"},
      {"smiles": "CCc1c2c(nc3ccc(OC(=O)N4CCC(N5CCCCC5)CC4)cc13)-c1cc3c(c(=O)n1C2)COC(=O)[C@]3(O)CC", "growth": "-31.2% (active)"}
    ]}
  ]
}
